# Test results as given in PMC11062922 (Nature Chemical Biology, 2023).
# Like-named read-outs stand apart in the source and are kept apart here.
# Key:
# Design in all cases: species or system human, MV4-11 + K-562 + COLO205 + SK-N-BE2 + OVCAR-8
# [1] = system: ABCD3; settings: read-out: apparent Kd, n = 1
# [2] = system: ACVR2B; settings: read-out: apparent Kd, n = 1
# [3] = system: MAPK10; settings: read-out: apparent Kd; compound concentrations:100 nM and 1000 nM (sheet 'Samples'); n = 1
# [4] = system: MAPK11; settings: read-out: apparent Kd; compound concentrations:100 nM and 1000 nM (sheet 'Samples'); n = 1
# [5] = system: SYK; settings: read-out: apparent Kd, n = 1
# [6] = system: PYGL; settings: read-out: apparent Kd; compound concentrations: 100 nM and 1000 nM (sheet 'Samples'), CATDS: 1.6934358184527699E-2; n = 1
# [7] = system: BMPR1A; settings: read-out: apparent Kd; compound concentrations:100 nM and 1000 nM (sheet 'Samples'); n = 1
# [8] = system: EPHB3; settings: read-out: apparent Kd, n = 1
# [9] = system: LIMK1; settings: read-out: apparent Kd, n = 1
# [10] = system: SIK3; settings: read-out: apparent Kd, n = 1
# [11] = system: CDK4; settings: read-out: apparent Kd; compound concentrations: 100 nM and 1000 nM (sheet 'Samples'), CATDS: 1.3251728133645901E-2; n = 1
# [12] = system: ERBB3; settings: read-out: apparent Kd, compound concentrations: 100 nM and 1000 nM (sheet 'Samples'), n = 1
# [13] = system: TAOK1; settings: read-out: apparent Kd, compound concentrations: 100 nM and 1000 nM (sheet 'Samples'), n = 1
# [14] = system: AURKA; settings: read-out: apparent Kd, compound concentrations: 100 nM and 1000 nM (sheet 'Samples'), n = 1
# [15] = system: CDK7; settings: read-out: apparent Kd, compound concentrations: 100 nM and 1000 nM (sheet 'Samples'), n = 1
# [16] = system: ERCC2; settings: read-out: apparent Kd, compound concentrations: 100 nM and 1000 nM (sheet 'Samples'), n = 1
# [17] = system: NUAK1; settings: read-out: apparent Kd, compound concentrations: 100 nM and 1000 nM (sheet 'Samples'), n = 1
# [18] = system: PKN3; settings: read-out: apparent Kd; compound concentrations: 100 nM and 1000 nM (sheet 'Samples'), CATDS: 1.04428727598351E-2; n = 1
# [19] = system: STK10; settings: read-out: apparent Kd, compound concentrations: 100 nM and 1000 nM (sheet 'Samples'), n = 1
# [20] = system: ADCK3; settings: read-out: apparent Kd; compound concentrations: 100 nM and 1000 nM (sheet 'Samples'), CATDS: 0.16598723814203101; n = 1
# [21] = compound concentrations:100 nM and 1000 nM (sheet 'Samples')
compound,measurement,setting,value
Cc1cccc(-c2cc(-c3c[nH]nc3-c3ccccn3)ccn2)c1 [GW679395X],potency estimated from few doses,[1]; [21],1.2 µM
same,potency estimated from few doses,[2]; [21],1.66 µM
same,potency estimated from few doses,[3],1.73 µM
same,potency estimated from few doses,[4],1.35 µM
same,potency estimated from few doses,[5]; [21],2.31 µM
Cl.Cl.Cl.c1ccc(Oc2ccc(Nc3ccnc4cc(-c5ccc(CN6CCNCC6)o5)ccc34)cc2)nc1.c1ccc(Oc2ccc(Nc3ccnc4cc(-c5ccc(CN6CCNCC6)o5)ccc34)cc2)nc1 [GW567142A],potency estimated from few doses,[6],2.08 µM
same,potency estimated from few doses,"[5]; compound concentrations: 100 nM and 1000 nM (sheet 'Samples'), CATDS: 1.6781429181419099E-2",2.16 µM
CCN(CC)CCOc1ccc(Nc2ncc3cc(-c4c(Cl)cccc4Cl)c(=O)n(C)c3n2)cc1 [SB-601273],potency estimated from few doses,[7],0.538 µM
same,potency estimated from few doses,[8]; [21],1.22 µM
same,potency estimated from few doses,[9]; [21],1.11 µM
same,potency estimated from few doses,[10]; [21],0.201 µM
CC(C)c1nc(-c2cccc(NS(=O)(=O)c3ccccc3)c2)c(-c2ccnc(Nc3ccc4c(c3)CN(C)CC4)n2)s1 [GSK1649598A],potency estimated from few doses,[11],1.4 µM
same,potency estimated from few doses,[12]; CATDS: 1.39186209544408E-2,1.14 µM
same,potency estimated from few doses,"[9]; compound concentrations: 100 nM and 1000 nM (sheet 'Samples'), CATDS: 7.0535341813333999E-2",0.0385 µM
same,potency estimated from few doses,[13]; CATDS: 1.55271176192178E-2,0.769 µM
CS(=O)(=O)CCNCc1ccc(-c2ccc3ncnc(Nc4ccc(OCc5cccc(F)c5)c(C(F)(F)F)c4)c3c2)o1 [GW576484X],potency estimated from few doses,"[1]; compound concentrations: 100 nM and 1000 nM (sheet 'Samples'), CATDS: 5.3363712768055301E-2",1.7 µM
same,potency estimated from few doses,"[8]; compound concentrations: 100 nM and 1000 nM (sheet 'Samples'), CATDS: 4.6783581960199903E-2",2.31 µM
same,potency estimated from few doses,[12]; CATDS: 5.8570940838060803E-2,1.4 µM
same,potency estimated from few doses,[13]; CATDS: 9.5612553502410894E-2,0.618 µM
O=C1N=C(NCc2cccs2)SC1Cc1ccc2ncccc2c1 (centres unmarked) [RO4629078-000],potency estimated from few doses,[14]; CATDS: 9.8241479768662494E-3,0.7 µM
same,potency estimated from few doses,[15]; CATDS: 2.7171532019021599E-2,0.112 µM
same,potency estimated from few doses,"[8]; compound concentrations: 100 nM and 1000 nM (sheet 'Samples'), CATDS: 9.3855974911044807E-3",0.79 µM
same,potency estimated from few doses,[16]; CATDS: 9.4373206529466905E-3,0.778 µM
same,potency estimated from few doses,[17]; CATDS: 9.4682639487438207E-3,0.771 µM
same,potency estimated from few doses,[18],0.602 µM
same,potency estimated from few doses,[19]; CATDS: 8.8435588705339796E-3,0.935 µM
same,potency estimated from few doses,[13]; CATDS: 7.4050083824812101E-3,1.73 µM
CN1C(=O)c2ccccc2N(C)c2nc(Nc3cnn(C4CCNCC4)c3)ncc21 [XMD-17-51],potency estimated from few doses,[14]; CATDS: 0.190670193315162,0.00582 µM
same,potency estimated from few doses,[15]; CATDS: 1.6224786894182001E-2,0.901 µM
same,potency estimated from few doses,[16]; CATDS: 1.6840556785817699E-2,0.788 µM
same,potency estimated from few doses,[17]; CATDS: 0.118275245978952,0.0116 µM
same,potency estimated from few doses,"[10]; compound concentrations: 100 nM and 1000 nM (sheet 'Samples'), CATDS: 1.5899502438213298E-2",0.973 µM
same,potency estimated from few doses,[19]; CATDS: 1.3341325559896399E-2,2.18 µM
same,potency estimated from few doses,[13]; CATDS: 5.6290782434041703E-2,0.0407 µM
COc1ccc(-n2cnc3c(N)ncnc32)cc1 [SKF-97236],potency estimated from few doses,"[1]; compound concentrations: 100 nM and 1000 nM (sheet 'Samples'), CATDS: 0.13687794544238399",1.49 µM
same,potency estimated from few doses,[20],0.922 µM
Cc1ccc(O)cc1Nc1ccnc2cc(-c3ccccn3)ccc12.Cl [GW440139A],potency estimated from few doses,"[2]; compound concentrations: 100 nM and 1000 nM (sheet 'Samples'), CATDS: 0.21714398687124201",0.00563 µM
same,potency estimated from few doses,"[8]; compound concentrations: 100 nM and 1000 nM (sheet 'Samples'), CATDS: 2.4596610963575599E-2",2.12 µM
